Laboratory results as given in PubChem BioAssay (EPA / NIEHS).
Some structures have more than one record in an assay (separate samples or runs), and their calls can disagree. Activity calls are given as the source filed them. Rule for the calls: active = hit-call score of the fitted dose curve at least 0.9, where 1 is the maximum; inactive = score below 0.9.

The compounds below were run on Interleukin-8 (IL8), CXCL8 (gene 3576) (assay: BSK_3C_IL8: BioMAP Diversity Plus: 3C Assay for Interleukin-8 (IL8) Biomarker Activity (AID 2283020)). Details: primary human endothelial cells (HUVEC); actives raise or lower the signal.
Method: BSK_3C is a cell-based, multiplexed-readout assay that uses umbilical vein endothelium, a human vascular primary cell, with measurements taken at 24 hours after chemical dosing in a 96-well plate.BSK_3C_IL8 is an assay component measured in the BSK_3C assay. It measures IL-8 antibody related to regulation of gene expression using ELISA technology.Data from the assay component BSK_3C_IL8 was analyzed into 1 assay endpoint. This assay endpoint, BSK_3C_IL8, was analyzed with bidirectional fitting relative to DMSO as the negative control and baseline of activity. Using a type of binding reporter, gain or loss-of-signal activity can be used to understand changes in the signaling as they relate to the gene CXCL8. Furthermore, this assay endpoint can be referred to as a primary readout, because this assay has produced multiple assay endpoints where this one serves a signaling function. To generalize the intended target to other relatable targets, this assay endpoint is annotated to the cytokine intended target family, where the subfamily is interleukins.
The levels of cell surface (or secreted, indicated by the prefix "s") biomarker endpoints were measured by ELISA. Overt cytotoxicity to cells in confluent adherent cultures (all systems other than the BT system) was assessed by measuring total protein levels using sulforhodamine B (SRB) staining in parallel cultures at the time of biomarker measurements, indicated as SRB endpoints. For proliferation assays for adherent cell types, individual cell types are cultured at sub-confluence and relative cell numbers quantified by SRB staining at time points optimized for each system (48 h: 3C and CASM3C systems; 72 h: BT and HDF3CGF systems; 96 h: SAg system). SRB was performed by staining cells with 0.1% SRB after fixation with 10% TCA and reading wells at 560 nm.Viability and proliferation of PBMC (T cells) was quantified by Alamar Blue reduction for the SAg and BT systems. For PBMC viability (referred to as PBMC Cytotoxicity within the assay endpoint names), cells were plated (75,000/well in a 96-well plate) and then chemical samples added for 1 h before addition of activators, SEB and TSST-1 (20 ng/mL final concentration each). Cells were incubated for 90 h. Then, Alamar Blue (20 uL/well) (Invitrogen, Cat DAL1100) was added for 6 h, and the plates were read with a fluorescence microplate reader at 546/580 nm (excitation/emission). For PBMC proliferation, cells were plated and activated as above but incubated for only 16 h prior to addition of Alamar Blue. Plates were read after 6 h.

| Compound | outcome | AC50 |
| --- | --- | --- |
| c1ccc2c(c1)-c1cccc3cccc-2c13 | inactive |  |
| O=C1CCCO1 | inactive |  |
| CCNS(=O)(=O)C(F)(F)C(F)(F)C(F)(F)C(F)(F)C(F)(F)C(F)(F)C(F)(F)C(F)(F)F | inactive | 26 µM (active) |
| [Cl-].[Cl-].[Hg+2] |  | 31.1 µM (active) |
| O=C(Nc1ccccc1)c1ccccc1I | inactive |  |
| O=Cc1ccco1 | inactive |  |
| O=P(OCCCl)(OCCCl)OCCCl | inactive |  |
| CC(C)(C)OOC(=O)c1ccccc1 | inactive |  |
| CCCSC(=O)N(CCC)CCC | inactive |  |
| c1ccc(NNc2ccccc2)cc1 | inactive |  |
| CC(C)COC(=O)c1ccccc1C(=O)OCC(C)C |  | 31.5 µM (active) |
| CC(C)N(Cc1ccccc1)C(=O)C(C)(C)C | inactive |  |
| [As]#[In] | inactive |  |
| CC(C)(C)OOC(C)(C)CCC(C)(C)OOC(C)(C)C | inactive |  |
| CC(C)(C)C(O)(CCc1ccc(Cl)cc1)Cn1cncn1 (stereo not given) | inactive |  |
| Clc1ccc(Cl)c(Cl)c1 | inactive |  |
| C[N+](C)(C)CC1CO1 (stereo not given) | inactive |  |
| CCCCC(CC)COC(=O)c1ccc(C(=O)OCC(CC)CCCC)c(C(=O)OCC(CC)CCCC)c1 (stereo not given) | inactive |  |
| C[C@]12C=CC3=C4CCC(=O)C=C4CC[C@H]3[C@@H]1CC[C@@H]2O | inactive |  |
| CCCCOC(=O)c1ccccc1C(=O)OCc1ccccc1 | inactive |  |

| Compound | outcome | AC50 |
| --- | --- | --- |
| Oc1ccc2ccc3cccc4ccc1c2c34 |  | 32.8 µM (active) |
| CCN(CC)CCO | inactive |  |
| N#CC(Br)Br | inactive |  |
| Cc1ccc([N+](=O)[O-])cc1 | inactive |  |
| [O-][Cl+]O | inactive |  |
| OCCOCCO | inactive |  |
| CCC[CH2][Sn]([Cl])([CH2]CCC)[CH2]CCC |  | 0.155 µM (active) |
| O=C(N[C@H](c1ccccc1)[C@@H]1CN2CCC1CC2)c1c(Cl)ccc(C(F)(F)F)c1Cl |  | 19 µM (active) |
| Cc1ccc(N=C=O)cc1N=C=O | inactive |  |
| CS(=O)(=O)NC(=O)c1cc(Oc2ccc(C(F)(F)F)cc2Cl)ccc1[N+](=O)[O-] | inactive |  |
| CCCCCCCCOC(=O)c1ccc(C(=O)OCCCCCCCC)c(C(=O)OCCCCCCCC)c1 | inactive |  |
| Nc1ccc(Cc2ccc(N)cc2)cc1 | inactive |  |
| N#CC(Br)(Br)C(N)=O | inactive |  |
| COC(=O)Nc1nc2ccccc2[nH]1 | inactive |  |
| O=C(O)C1C2CCC(O2)C1C(=O)O (stereo not given) | inactive |  |
| C=CCc1ccc2c(c1)OCO2 | inactive |  |
| Brc1ccc(Oc2ccccc2)cc1 | inactive |  |
| CCOC(=O)[C@]1(c2ccccc2)Oc2ccccc2[C@@H]1N |  | 20 µM (active) |
| CC(C)(O)c1cnn2c(-c3ccc(F)c(-c4c(F)cccc4C#N)c3)cnc2n1 |  | 20 µM (active) |
